Data reported in PubChem BioAssay (EPA / NIEHS).
Where “and” joins values, the source holds several entries; their conditions need not be identical. Equal values may be shown once. Where a structure was tested more than once in an assay, its records may differ in their call. Calls of active or inactive are those of the source. The calls were made as follows: active = hit-call score of the fitted dose curve at least 0.9, where 1 is the maximum; inactive = score below 0.9.

Assay: ATG_MRE_CIS: Attagene CIS-FACTORIAL HepG2 Assay for human Metal Responsive Element (MRE) (AID 2282954)
Conditions: HepG2 MRE cis-reporter transcription, Attagene multiplex; actives raise or lower the signal
Method: ATG_CIS is a cell-based, multiplexed-readout assay that uses HepG2, a human liver cell line, with measurements taken at 24 hours after chemical dosing in a 24-well plate.ATG_MRE_CIS is one of 52 assay component(s) measured or calculated from the ATG_CIS assay. It is designed to make measurements of mRNA induction, a form of inducible reporter, as detected with fluorescence intensity signals by Reverse transcription polymerase chain reaction (RT-PCR) and Capillary electrophoresis technology.Data from the assay component ATG_MRE_CIS was analyzed into 1 assay endpoint. This assay endpoint, ATG_MRE_CIS, was analyzed with bidirectional fitting relative to DMSO as the negative control and baseline of activity. Using a type of inducible reporter, measures of mRNA for gain or loss-of-signal activity can be used to understand the reporter gene at the transcription factor-level as they relate to the gene MTF1. Furthermore, this assay endpoint can be referred to as a primary readout, because this assay has produced multiple assay endpoints where this one serves a reporter gene function. To generalize the intended target to other relatable targets, this assay endpoint is annotated to the dna binding intended target family, where the subfamily is zinc finger.
Human liver HepG2 cells are transiently transfected with multiple reporter transcription units (MRTUs) in 6-well plates using FuGene 6 reagent (Roche; 3 ml FuGene/1 mg DNA). The MRTU constructs are regulated by a cis-regulating element (promoter). […] A major difference between the CIS and TRANS system is that in CIS activities of endogenous TFs are measured, whereas the TRANS assay evaluates changes in activities of exogenous, chimeric NR-Gal4 proteins. […] At the end of 24 hour incubation, total RNA was isolated using TriZol reagent (Invitrogen). The isolated RNA is then reverse-transcribed using oligo(dT) primer and Mo-MLV reverse transcriptase (Invitrogen) with DNAse I (Ambion) treatment for 30 min. The one-tenth of the produced cDNA was amplified by PCR using Taq DNA polymerase (Invitrogen) and two reporter sequence-specific primers. The PCR products were fluorescently labeled by primer extension with 6-arboxyfluorescein (6-FAM) 5'-labeled reporter sequence-specific primer (2 min at 95 C, 20 s at 68 C and 10 min at 72 C) and these products were digested with 5U of HpaI (New England Biolabs) for 2h at 37 C. The fragments were purified using Qiaquick PCR columns (Qiagen), analyzed on an ABI 3130xL genetic analyzer (Applied Biosystems) with peak positions identified by using a set of X-rhodamine (ROX)-labeled MapMarker1000 molecular weight standards (BioVentures). The raw capillary electrophoresis data was processed using Attagraph software (Attagene).

SMILES	outcome	AC50
Cc1ccc(S(=O)(=O)O)cc1	inactive	
O=C1C=CC(=O)N1c1cccc(N2C(=O)C=CC2=O)c1	inactive	
CS(=O)(=O)c1ccc([C@@H](CC2CCCC2)C(=O)Nc2cnccn2)cc1Cl		113 µM (active)
CCCCCCCCCCCCOC(=O)c1cc(O)c(O)c(O)c1		18.5 µM (active)
OCCN1CN(CCO)CN(CCO)C1		165 µM (active)
O=C1OC2(c3ccccc31)c1cc(I)c(O)c(I)c1Oc1c2cc(I)c(O)c1I	inactive	36.3 µM (active) and 35.2 µM (active)
Cn1sccc1=O		163 µM (active)
CCN(CCC#N)c1ccccc1	inactive	
CC(C)(c1ccc(Oc2ccc(N)cc2)cc1)c1ccc(Oc2ccc(N)cc2)cc1		2.77 µM (active)
Clc1ccc(Nc2nnc(Cc3ccncc3)c3ccccc23)cc1		27.6 µM (active)
O=CC(F)(F)C(F)(F)C(F)(F)C(F)F	inactive	
Oc1cc2ccccc2cc1O	inactive	
CCCCCCCC(OC)OC	inactive	
NCc1cccc(CN)c1	inactive	
CCCCCCC(C)(C)C(=O)O	inactive	
CCCCCCCCCCCC(=O)O	inactive	181 µM (active)
COc1ccccc1NC(=O)c1cc2ccccc2cc1O		23.3 µM (active)
O=C(F)C(F)(F)C(F)(F)C(F)(F)C(F)F	inactive	
Nc1ccc(O)c(C(=O)O)c1	inactive	

SMILES	outcome	AC50
Oc1c(Cl)cc(Cl)cc1Sc1cc(Cl)cc(Cl)c1O		11.5 µM (active)
OCC(F)(F)C(F)(F)C(F)(F)C(F)(F)C(F)(F)C(F)(F)C(F)(F)C(F)(F)C(F)(F)C(F)(F)C(F)(F)F	inactive	
CCCCCCCCCC=CCC1CC(=O)OC1=O (stereo not given)	inactive	
O=CC(F)(F)C(F)(F)C(F)(F)F	inactive	
CC(O)COc1ccccc1 (stereo not given)	inactive	
CCO[Si](C)(C)OCC	inactive	
C=CC(=O)OCC(CO)(COCC(COC(=O)C=C)(COC(=O)C=C)COC(=O)C=C)COC(=O)C=C		2.9 µM (active)
O=C1OC(=O)c2cc(-c3ccc4c(c3)C(=O)OC4=O)ccc21	inactive	
CCCCCCOC(=O)c1ccc(O)cc1		59.6 µM (active)
C=CC(=O)OCCN(CC)CC		62.9 µM (active)
CCOC=C(C(=O)OCC)C(=O)OCC	inactive	
COc1ccc(C#N)cc1	inactive	
CCC(C)c1ccccc1O (stereo not given)	inactive	
N=C(N)c1ccc(OCCCCCOc2ccc(C(=N)N)cc2)cc1		65.2 µM (active)
CN(C)c1ccc(C(=C2C=CC(=[N+](C)C)C=C2)c2ccccc2)cc1		1.46 µM (active) and 1.3 µM (active)
CCC(=O)O	inactive	
CC1CCC(C(=O)O)CC1 (stereo not given)	inactive	
FC(F)(F)N1C(F)(F)C(F)(F)OC(F)(F)C1(F)F	inactive	
O=S(=O)(O)c1ccccc1	inactive	
